# Results: ChEMBL document CHEMBL4649984, “CBP30, a selective CBP/p300 bromodomain inhibitor, suppresses human Th17 responses” (Proc Natl Acad Sci U S A, 2015)
# Values joined by “and” are separate entries in the source; they are usually repeats but may differ in a detail not shown here. Equal entries are not always repeated.
# Key:
# [1] = biological target: Bromodomain-containing protein 4 (Homo sapiens) (UniProt O60885); details: Compound concentration 10.0 uM, Protein concentration 2.0 uM
# [2] = biological target: T1, Transcription intermediary factor 1-alpha (Homo sapiens) (UniProt O15164); details: Compound concentration 10.0 uM, Protein concentration 2.0 uM
# T1 sequence (whole entry): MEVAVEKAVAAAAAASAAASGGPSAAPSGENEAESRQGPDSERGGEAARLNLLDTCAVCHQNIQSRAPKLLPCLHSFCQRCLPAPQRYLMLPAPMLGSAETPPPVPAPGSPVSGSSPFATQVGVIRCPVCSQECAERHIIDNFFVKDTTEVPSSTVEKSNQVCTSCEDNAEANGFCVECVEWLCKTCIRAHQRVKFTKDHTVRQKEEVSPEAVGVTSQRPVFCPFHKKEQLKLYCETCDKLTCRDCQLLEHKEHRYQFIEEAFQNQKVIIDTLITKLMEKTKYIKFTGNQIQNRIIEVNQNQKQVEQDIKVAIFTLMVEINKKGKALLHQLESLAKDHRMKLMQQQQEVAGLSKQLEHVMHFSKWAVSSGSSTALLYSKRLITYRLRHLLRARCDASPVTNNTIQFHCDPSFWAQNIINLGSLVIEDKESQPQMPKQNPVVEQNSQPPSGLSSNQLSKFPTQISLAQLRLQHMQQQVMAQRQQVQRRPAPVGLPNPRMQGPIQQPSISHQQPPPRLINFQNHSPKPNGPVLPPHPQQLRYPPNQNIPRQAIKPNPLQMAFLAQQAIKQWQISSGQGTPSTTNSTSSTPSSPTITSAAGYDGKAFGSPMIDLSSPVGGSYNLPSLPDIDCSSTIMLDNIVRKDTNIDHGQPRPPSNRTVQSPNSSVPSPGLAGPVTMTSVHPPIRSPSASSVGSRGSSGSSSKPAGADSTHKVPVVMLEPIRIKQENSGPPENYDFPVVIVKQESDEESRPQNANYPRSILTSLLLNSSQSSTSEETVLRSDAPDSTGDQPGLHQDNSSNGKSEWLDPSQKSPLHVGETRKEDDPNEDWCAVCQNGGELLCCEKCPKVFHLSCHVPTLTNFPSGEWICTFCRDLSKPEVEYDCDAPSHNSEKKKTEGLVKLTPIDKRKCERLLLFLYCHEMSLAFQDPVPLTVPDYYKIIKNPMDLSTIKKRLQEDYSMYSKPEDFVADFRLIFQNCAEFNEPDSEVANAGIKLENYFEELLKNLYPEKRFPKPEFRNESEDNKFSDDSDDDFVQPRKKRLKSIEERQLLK
smiles,measurement,setting,value
COc1ccc(CCc2nc3cc(-c4c(C)noc4C)ccc3n2C[C@H](C)N2CCOCC2)cc1Cl,ΔTm,[1],1.65 °C and 2.75 °C
same,ΔTm,[2],0.88 °C
